Reference: ChEMBL document CHEMBL4296182, “CO-ADD screening of NIH NCI Diversity Set V”
For part of these data: Measured potencies and affinities stand elsewhere.

Experiments:
Staphylococcus aureus = test: Antibacterial activity against Staphylococcus aureus MRSA ATCC 43300 (CO-ADD:GP_020); MIC in CAMBH media using NBS plates, by Resazurin F(560/590); format: functional; conditions: Concentration 20 uM, ASSAY_TEST Inhibition of Bacterial Growth, detection method Resazurin, Fluorescence (ex560/em590), MEDIA CAMHB, plate type 384well, CORNING #3640, time 18 hr
Acinetobacter baumannii = test: Antibacterial activity against Acinetobacter baumannii ATCC 19606 (CO-ADD:GN_034); MIC in CAMBH media using NBS plates, by Resazurin F(560/590); format: functional; conditions: Concentration 20 uM, ASSAY_TEST Inhibition of Bacterial Growth, detection method Resazurin, Fluorescence (ex560/em590), MEDIA CAMHB, plate type 384well, CORNING #3640, time 18 hr
Escherichia coli = test: Antibacterial activity against Escherichia coli ATCC 25922 (CO-ADD:GN_001); MIC in CAMBH media using NBS plates, by Resazurin F(560/590); format: functional; conditions: Concentration 20 uM, ASSAY_TEST Inhibition of Bacterial Growth, detection method Resazurin, Fluorescence (ex560/em590), MEDIA CAMHB, plate type 384well, CORNING #3640, time 18 hr
Klebsiella pneumoniae = conditions: Concentration 20 uM; ASSAY_TEST Inhibition of Bacterial Growth; detection method Absorption (OD600); MEDIA CAMHB; plate type 384well; NBS; CORNING #3640; time 18 hr
Candida albicans = conditions: 20 µM
Cryptococcus neoformans = conditions: Concentration 20 uM; ASSAY_TEST Inhibition of Fungal Growth; detection method Resazurin; Absorption (OD600-OD570); plate type 384well; NBS; CORNING #3640

For CC(C)(C)CC(C)(C)n1nnnc1N, the Inhibition (Staphylococcus aureus) was 12.74%, the Inhibition (Acinetobacter baumannii) was -17.3% and the Inhibition (Escherichia coli) was 15.8%. The Inhibition (Klebsiella pneumoniae) was 12.31%, the Inhibition (Candida albicans) was 0.83% and the Inhibition (Cryptococcus neoformans) was -5.24%.
Cc1ccc(NC(=O)N2CCN(C)CC2)cc1NC(=O)N1CCN(C)CC1 showed an Inhibition (Staphylococcus aureus) of 2.62%, an Inhibition (Acinetobacter baumannii) of 1.03% and an Inhibition (Escherichia coli) of -22.66%. It also gave an Inhibition (Klebsiella pneumoniae) of 4.06%, an Inhibition (Candida albicans) of 0.95% and an Inhibition (Cryptococcus neoformans) of 29.46%.
O=C(O)c1cc2cc(OCc3ccccc3)ccc2[nH]1 gave an Inhibition (Staphylococcus aureus) of 6.76%, an Inhibition (Acinetobacter baumannii) of 10.19% and an Inhibition (Escherichia coli) of 8.06%. It also gave an Inhibition (Klebsiella pneumoniae) of 12.38%, an Inhibition (Candida albicans) of 9.61% and an Inhibition (Cryptococcus neoformans) of -8.34%.
CCOC(=O)c1nn(C)c2[nH]c(=O)n(C)c(=O)c12 gave an Inhibition (Staphylococcus aureus) of 7.94%, an Inhibition (Acinetobacter baumannii) of 11.46% and an Inhibition (Escherichia coli) of 12.75%. The Inhibition (Klebsiella pneumoniae) was 11.59%, the Inhibition (Candida albicans) was 2.22% and the Inhibition (Cryptococcus neoformans) was -11.62%.
CN(C(=O)c1ccncc1)c1ccccc1 showed an Inhibition (Staphylococcus aureus) of 38.14%, an Inhibition (Acinetobacter baumannii) of 13.73% and an Inhibition (Escherichia coli) of 16.42%. The Inhibition (Klebsiella pneumoniae) was 7.45%, the Inhibition (Candida albicans) was 4.18% and the Inhibition (Cryptococcus neoformans) was 6.4%.
Work on CC(=O)c1c(O)c(C)c(O)c2c1OC1=CC(=O)/C(=C(/C)N)C(=O)C12C (stereo not given) yielded an Inhibition (Staphylococcus aureus) of -3.02%, an Inhibition (Acinetobacter baumannii) of 6.34% and an Inhibition (Escherichia coli) of 8.14%. For the same compound, the Inhibition (Klebsiella pneumoniae) was 14.26%, the Inhibition (Candida albicans) was 6.96% and the Inhibition (Cryptococcus neoformans) was -10.35%.
NS(=O)(=O)c1ccc(Cl)cc1[N+](=O)[O-] gave an Inhibition (Staphylococcus aureus) of -0.55%, an Inhibition (Acinetobacter baumannii) of -3.88% and an Inhibition (Escherichia coli) of 8.03%. For the same compound, the Inhibition (Klebsiella pneumoniae) was 12.78%, the Inhibition (Candida albicans) was 3.7% and the Inhibition (Cryptococcus neoformans) was 15.75%.
Compound CC1=CC(C)(C)Nc2ccc(Cc3ccc4c(c3)C(C)=CC(C)(C)N4)cc21 has an Inhibition (Staphylococcus aureus) of 2.44%, an Inhibition (Acinetobacter baumannii) of 4.53% and an Inhibition (Escherichia coli) of -20.49%. For the same compound, the Inhibition (Klebsiella pneumoniae) was -0.68%, the Inhibition (Candida albicans) was 14.9% and the Inhibition (Cryptococcus neoformans) was 28.4%.
NS(=O)(=O)c1ccc(/N=N/c2c(O)c(C(=O)O)cc3ccccc23)cc1 was tested, and the Inhibition (Staphylococcus aureus) was -3.85%, the Inhibition (Acinetobacter baumannii) was 10.2% and the Inhibition (Escherichia coli) was -7.6%. The Inhibition (Klebsiella pneumoniae) was 18.16%, the Inhibition (Candida albicans) was -3.08% and the Inhibition (Cryptococcus neoformans) was -0.96%.
OC(C#Cc1ccccc1)(c1ccccc1)c1ccccc1 gave an Inhibition (Staphylococcus aureus) of 14.7%, an Inhibition (Acinetobacter baumannii) of 1.28% and an Inhibition (Escherichia coli) of -2.05%. For the same compound, the Inhibition (Klebsiella pneumoniae) was 4.96%, the Inhibition (Candida albicans) was 3.27% and the Inhibition (Cryptococcus neoformans) was -7.2%.
O=c1cc(-c2cccnc2)oc2c1ccc1ccccc12 was tested, and the Inhibition (Staphylococcus aureus) was 20.75%, the Inhibition (Acinetobacter baumannii) was -10.07% and the Inhibition (Escherichia coli) was 18.5%. For the same compound, the Inhibition (Klebsiella pneumoniae) was -1.55%, the Inhibition (Candida albicans) was 29.4% and the Inhibition (Cryptococcus neoformans) was -11.93%.
Compound C=C(C)C/N=C/C1(C)CCC(C)=CO1 (stereo not given) has an Inhibition (Staphylococcus aureus) of -0.35%, an Inhibition (Acinetobacter baumannii) of 0.87% and an Inhibition (Escherichia coli) of -9.37%. It also gave an Inhibition (Klebsiella pneumoniae) of 5.17%, an Inhibition (Candida albicans) of 1.63% and an Inhibition (Cryptococcus neoformans) of 19.3%.
CC(C)(C)C(=O)/C=C/c1ccc(Oc2ccccc2)cc1 showed an Inhibition (Staphylococcus aureus) of 7.11%, an Inhibition (Acinetobacter baumannii) of -6.09% and an Inhibition (Escherichia coli) of -4.94%. It also gave an Inhibition (Klebsiella pneumoniae) of 20.89%, an Inhibition (Candida albicans) of 4.03% and an Inhibition (Cryptococcus neoformans) of -10.02%.
Work on Nc1ccc(/N=N/c2ccccc2)c2ccccc12 yielded an Inhibition (Staphylococcus aureus) of 1.47%, an Inhibition (Acinetobacter baumannii) of -18.91% and an Inhibition (Escherichia coli) of 11.66%. It also gave an Inhibition (Klebsiella pneumoniae) of 8.12%, an Inhibition (Candida albicans) of 1.76% and an Inhibition (Cryptococcus neoformans) of -16.64%.
For COc1ccc2nc(-c3ccc(Cl)cc3)cc(C(=O)O)c2c1, the Inhibition (Staphylococcus aureus) was -2.13%, the Inhibition (Acinetobacter baumannii) was -6.37% and the Inhibition (Escherichia coli) was 6.47%. The Inhibition (Klebsiella pneumoniae) was 11.49%, the Inhibition (Candida albicans) was 35.6% and the Inhibition (Cryptococcus neoformans) was -9.35%.
Work on CC(C)(C)n1nc(C2CC2)cc1NC(=O)Nc1ccc(Cl)cc1 yielded an Inhibition (Staphylococcus aureus) of 0.51%, an Inhibition (Acinetobacter baumannii) of 11.57% and an Inhibition (Escherichia coli) of -11.06%. For the same compound, the Inhibition (Klebsiella pneumoniae) was 6.85%, the Inhibition (Candida albicans) was 4.6% and the Inhibition (Cryptococcus neoformans) was 3.95%.
CCCCNCC1CCCO1 (stereo not given) gave an Inhibition (Staphylococcus aureus) of 9.4%, an Inhibition (Acinetobacter baumannii) of -3.42% and an Inhibition (Escherichia coli) of 8.45%. It also gave an Inhibition (Klebsiella pneumoniae) of 9.23%, an Inhibition (Candida albicans) of -0.1% and an Inhibition (Cryptococcus neoformans) of -3.66%.
With CC(OC(=O)Nc1cccc(Cl)c1)C(=O)O (stereo not given) the Inhibition (Staphylococcus aureus) was 8.5%, the Inhibition (Acinetobacter baumannii) was 9.43% and the Inhibition (Escherichia coli) was 16.3%. It also gave an Inhibition (Klebsiella pneumoniae) of 7.75%, an Inhibition (Candida albicans) of -1.51% and an Inhibition (Cryptococcus neoformans) of -11.24%.
COc1c(/C=N/NC(N)=O)c(OC)c(OC)c2c1CCO2 was tested, and the Inhibition (Staphylococcus aureus) was 5.41%, the Inhibition (Acinetobacter baumannii) was 0.63% and the Inhibition (Escherichia coli) was -9.64%. For the same compound, the Inhibition (Klebsiella pneumoniae) was 15.41%, the Inhibition (Candida albicans) was 4.39% and the Inhibition (Cryptococcus neoformans) was 14.65%.
With CCOC(=O)C1CC(C)=C(C)CC1C(=O)O (stereo not given) the Inhibition (Staphylococcus aureus) was -6.63%, the Inhibition (Acinetobacter baumannii) was 13.31% and the Inhibition (Escherichia coli) was 5.04%. It also gave an Inhibition (Klebsiella pneumoniae) of 7.81%, an Inhibition (Candida albicans) of 6.96% and an Inhibition (Cryptococcus neoformans) of -10.63%.
In the case of O=C(Nc1ccc(Nc2ccccc2)cc1)Nc1ccccc1Cl, the Inhibition (Staphylococcus aureus) is reported as -2.92%, the Inhibition (Acinetobacter baumannii) is reported as 1.03% and the Inhibition (Escherichia coli) is reported as 8.7%. The Inhibition (Klebsiella pneumoniae) was 12.39%, the Inhibition (Candida albicans) was 2.75% and the Inhibition (Cryptococcus neoformans) was -5.44%.
CCOC(=O)c1ccc2c(c1)NCc1cccc(OC)c1O2 gave an Inhibition (Staphylococcus aureus) of 4.26%, an Inhibition (Acinetobacter baumannii) of -16.83% and an Inhibition (Escherichia coli) of 9.22%. It also gave an Inhibition (Klebsiella pneumoniae) of 6.83%, an Inhibition (Candida albicans) of 9.96% and an Inhibition (Cryptococcus neoformans) of -17.21%.
Work on COc1cnc(SC)nc1Nc1ccc(C#N)cc1 yielded an Inhibition (Staphylococcus aureus) of 3.83%, an Inhibition (Acinetobacter baumannii) of 28.01% and an Inhibition (Escherichia coli) of 14.33%. It also gave an Inhibition (Klebsiella pneumoniae) of 23.54%, an Inhibition (Candida albicans) of 4.47% and an Inhibition (Cryptococcus neoformans) of -3.99%.
Work on CCOc1ccc2sc(NS(=O)(=O)c3ccc(N)cc3)nc2c1 yielded an Inhibition (Staphylococcus aureus) of -6.39%, an Inhibition (Acinetobacter baumannii) of -10.5% and an Inhibition (Escherichia coli) of 7.14%. The Inhibition (Klebsiella pneumoniae) was 12.93%, the Inhibition (Candida albicans) was 4% and the Inhibition (Cryptococcus neoformans) was -12.92%.
Compound Brc1csc2ncccc12 has an Inhibition (Staphylococcus aureus) of 8.68%, an Inhibition (Acinetobacter baumannii) of 14.4% and an Inhibition (Escherichia coli) of -1.37%. The Inhibition (Klebsiella pneumoniae) was 10.17%, the Inhibition (Candida albicans) was 7.21% and the Inhibition (Cryptococcus neoformans) was -5.07%.
